This excerpt belongs to a sample that is enriched for hits.
Pf Dd2 inh: blocks in vitro growth of P. falciparum Dd2; P. falciparum Dd2 growth, SYBR Green, 72 h; Potency, µM (titrated, usually from 28.9 µM), inactives show at the top dose activity, negative = inhibition, most hits filed as inhibitors; actives 4.3% (n = 120,000); active = well fitted inhibition curve with a large enough effect;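 note: plate controls were DMSO vehicle for no effect and reference drug for full effect; nearly all actives have a fitted effect of over 65% in size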
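Infected erythrocytes (Dd2, 0.3% parasitemia, 2.5% hematocrit final) are added to compound in RPMI-1640/Albumax II medium, grown 72 h at 37C in low oxygen, then lysed with saponin/Triton-X containing SYBR Green and read by fluorescence.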
* hit, by the source's call; i = inactive; [ ] = remark or other dose. Potency is the fitted concentration of half-maximal effect.

SMILES	Pf Dd2 inh
Cc1nn(-c2ccc(F)cc2)c(C)c1CN1CCCn2nc(CO)cc2C1	4%
CCn1c(=O)c2cc(C(=O)NCCCN3CCC(C)CC3)sc2c2ccccc21	i
O=C1CSC2(C(=O)N(Cc3cccc(C(F)(F)F)c3)c3ccccc32)N1c1ccc(F)c(F)c1 (stereo not drawn)	11µM*
Cc1cccc(OCC(=O)N2CCC(n3cc(-c4nc(-c5ccccc5)no4)nn3)C2)c1 (stereo not drawn)	173%
COCCN1CCC(CN(CC2CCCO2)C(=O)c2cc(Cl)cn2C)CC1 (stereo not drawn)	i
CC(=O)Nc1cccc(-c2nnc(SCC(=O)c3cc([N+](=O)[O-])ccc3Cl)o2)c1	i
COc1ncccc1-c1ncc2c(n1)OCCN(c1cccc(C(F)(F)F)c1)C2=O	-9%[44.1 µM]
COc1ccc(CN2CC(Oc3ccc(F)cc3F)C2)cc1	-30%[44.1 µM]
CC(C)Oc1ccccc1CN1CCC2(CC1)CC(O)CCO2 (stereo not drawn)	5µM*
CNC(=O)C(C)(C)N1CCC[C@H]1C(=O)N1CCCC1	32%[44.1 µM]
Cc1cnc(CCNC(=O)C2CCCC2)n1Cc1ccc(F)cc1	-8%
CSCC(=O)N1CC[C@H](NC(=O)NC(C)C)[C@H]1C(=O)N(C)CC(N)=O	-9%[44.1 µM]
Cc1cccc(Cn2c(SCc3ccc(C(=O)NCc4ccccc4F)cc3)nc3ccncc32)c1	11µM*
COc1cccc(NC(=O)c2cc3c(N4CCSCC4)nc(C)cn3n2)c1	i
O=C1Nc2ccccc2CC12CCCN2C1COC1 (stereo not drawn)	23%[44.1 µM]
COCCNC(=O)[C@H]1C[C@H](Oc2ccccc2)CN1C(=O)COc1ccc(F)cc1	-13%
CC(C(=O)N1CCN(c2cc(-c3ccccc3)[nH]n2)CC1)c1ccccc1 (stereo not drawn)	-19%
COc1ccc(-c2cc(N3CCCC(NC(=O)c4ccc(F)cc4F)C3)n[nH]2)cc1 (stereo not drawn)	-19%
O=C(C1CCCCC1)N1CC[C@H](c2nc3ccc(C(F)(F)F)cc3[nH]2)C1	i
COCCNC(=O)c1nc(-c2ccc(OC)cc2)c2ccccn12	6%
C[S+](=O)([O-])N1CCC(Cn2ccc3c(N4CCOCC4)nc(-c4cncnc4)cc32)CC1	-18%
CCN1C(=O)CCN(S(=O)(=O)c2cccc3cccnc23)CC12CCOCC2	-22%
Cc1nn2c(c1-c1ccccc1C(C)C)N(C(=O)Cc1ccc(O)cc1)CCC2	i
Clc1ccccc1C1(c2ccnc(-c3ccccc3)n2)CCNCC1	10µM*
Cc1cccc(NC(=O)CSc2nc3ccccc3c3nc(CCn4cncc4C)nn23)c1	10µM*
SMILES	Pf Dd2 inh
CN1CCCCC(CC(=O)Nc2ccc(N3CCOCC3)cc2)C1=O (stereo not drawn)	16%
Cc1ccccc1NC(=O)Cn1c(=O)n(CCCC(=O)NCc2ccc3c(c2)OCO3)c(=O)c2ccccc21	22%
Cc1noc(C)c1-c1cc2cc(C(C)C)oc2c(NC2CCOCC2)n1	11µM*
COc1cccc(CNC(=O)c2nnn3cc(C)[nH]c(=O)c23)c1	-20%
O=C(c1ccc(C2CCCNC2)cc1)N1CCN(c2ccncc2)CC1 (stereo not drawn)	-31%
COc1cc(OC)cc(-c2nc3nc(C)c(CCC(=O)NCCC(C)C)c(C)n3n2)c1	43%
COc1cc(C(=O)NCCn2cccc2-c2nc(-c3ccccc3)no2)cc(OC)c1OC	-8%
O=C(COc1ccc(F)cc1)NC1CCN(c2cc(C(F)(F)F)ncn2)CC1	5.6µM*
O=C(c1ccccc1OCC1CCCN(Cc2ccc(F)cc2Cl)C1)N1CCOCC1 (stereo not drawn)	i
CC(=O)N1CC2(CCCN2C(=O)CCC(=O)O)Cc2ccccc21 (stereo not drawn)	18%
O[C@@H]1C[C@@H](c2nc(Cc3ccccc3)no2)N(CCCc2ccccc2)C1	i
CN1CCN(C[C@@H]2CN(C(=O)CCc3cn[nH]c3)C[C@@H]2CO)CC1	-3%
CN(C)c1ccc(-c2nc3ccccn3c2Nc2ccc3c(c2)OCCO3)cc1	10µM*
Cc1noc(C)c1[S+](=O)([O-])N1CCC2OCCN(Cc3ccccc3)C(=O)C2C1 (stereo not drawn)	i
CN(C)c1ccc(CN2CCCC3(C2)C(=NC2CCCCC2)NC(=O)N3c2cc(F)cc(F)c2)cc1 (stereo not drawn)	5.6µM*
CCc1ccc(-n2c(=O)c3c4c(sc3n(Cc3ccc(F)cc3)c2=O)CCCC4)cc1	-13%
Cc1oc(-c2ccc(Cl)cc2)nc1CN1CCC(C(=O)NCCCN2CCN(c3cccc(Cl)c3)CC2)CC1	-24%
COc1cccc(CNC(=O)[C@@H]2C[C@@H](O)CN2C2CCN(C(=O)CC3CCCC3)CC2)c1	i
Cc1ccc(C(=O)NC2CCN(c3cc(-c4ccc(F)cc4)[nH]n3)C2)cc1 (stereo not drawn)	i
Cc1noc([C@H]2CCN(Cc3cc(F)cc(F)c3)C[C@H]2NC(=O)C2CC2)n1	i[5.79 µM]
CS(=O)(=O)N(C1CC1)C1CCOC2(CCN(C(=O)CCC3CCCC3)CC2)C1 (stereo not drawn)	-6%
COc1cccc(-c2noc(-c3ccc(-c4cn[nH]c4)nc3)n2)c1OC	-23%
O=C1[C@@H]2C[C@@H](CN2C2COC2)Oc2ccccc2N1Cc1ccc(OC(F)(F)F)cc1	i
O=C(Nc1cccc(F)c1)N1CC(Oc2ccc(-c3nc(-c4ccccc4)no3)cc2)C1	i[5.79 µM]
Cc1ccc(CN2C(=O)NC3(CCCN(C(=O)c4cccc(Cl)c4)C3)C2=O)cc1 (stereo not drawn)	i
SMILES	Pf Dd2 inh
O=C(Cn1c(=O)n(Cc2ccc(C(=O)NCc3ccccc3Cl)cc2)c(=O)c2ccccc21)Nc1ccc(F)c(Cl)c1	10µM*
C(Cc1noc(C2CNC2)n1)OCC1CC1	5µM*
CCOc1ccc(CC(=O)N2CCC3(CC2)CN(C(C)=O)CC3COC)cc1 (stereo not drawn)	-4%
COc1ccc(-c2nnc3n2N(C(C)=O)C(c2ccc(Cl)c(Cl)c2)=C(C(C)=O)S3)cc1	77%
Cc1ccc(CN2CC(Oc3ccccc3C(=O)NC3CC3)C2)o1	-16%
FC(F)(F)CN1C2CCC1CN(c1nccc(Nc3ccccc3Cl)n1)C2	8.9µM*
O=C(NCc1ccccc1F)c1ccc2c(c1)CN(C1CCSCC1)CCO2	i
O=C(NCc1nnc2cc(-c3nc(C4CC4)no3)ccn12)c1ccncc1	i
O=C(c1cccnc1OC1CCN(S(=O)(=O)c2ccccc2)C1)N1CCOCC1 (stereo not drawn)	-23%
Cc1ccc(NC(=O)C(=O)NCC(c2cccnc2)N2CCOCC2)cc1C (stereo not drawn)	-16%
CS(=O)(=O)N1CCCN(C(=O)CCc2c[nH]c3ccccc23)CCNC(=O)CC1c1ccccc1 (stereo not drawn)	i
COc1ccc(NC(=O)[C@@H]2C[C@@H](c3ccc(F)cc3)N(Cc3ccccc3)C2)cc1OC	10µM*
Cc1ccc(Sc2ccc(N3CCCC(C(=O)Nc4ccc(F)cc4F)C3)nn2)cc1 (stereo not drawn)	-5%
COc1ccc(CCC(=O)NCC(=O)N2CCCCCNC(=O)CC2c2ccccc2)cc1 (stereo not drawn)	i
NC(=O)c1ccccc1NC(=O)CN1c2ccccc2S(=O)(=O)c2ccccc21	10µM*
O=C(NC1CCCC1)N1CCCC(c2nn[nH]n2)C1 (stereo not drawn)	24%
O=C(NC1CCN(c2cc(-c3cccs3)[nH]n2)C1)c1cc2ccccc2[nH]1 (stereo not drawn)	14µM*
